The source made the active and inactive calls.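 Rule for the calls: active = at least 15% MAC1-positive differentiation at the top dose and half-maximal dose below 10 µM; inactive = the rest.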

The test in a line: myeloid differentiation effect on human CD34+ progenitors – cell-based, MAC1 flow cytometry, set 1, SAR follow-up (AID 743198). Conditions: human CD34+ cells, 4 days; at 10 µM (top of the series).
For `O=C(CNC(=O)c1ccc(OC(F)(F)F)cc1)N[C@@H]1CCCc2ccccc21`, the compound was classed as inactive.

`O=C(CCNC(=O)c1ccc(Cl)c(Cl)c1)N[C@@H]1CCCc2ccccc21`: the MAC1+ differentiation, normalised came to 96.1%.

`O=C(CCNC(=O)c1ccc(Cl)cc1)NC1CCCc2ccccc21` (stereo not given) registered an MAC1+ differentiation, normalised of 86.2%.

Compound `O=C(CCNC(=O)c1ccc2c(c1)OC(F)(F)O2)N[C@@H]1CCCc2ccccc21` registered an MAC1+ differentiation, normalised of 90%.

On to `O=C(O)c1cccnc1Nc1ccc(Cl)cc1`, for which the MAC1+ differentiation, normalised worked out at 85%.

`O=C(CCNC(=O)c1ccc(C(F)(F)F)cc1)N[C@@H]1CCCc2ccccc21` displayed an MAC1+ differentiation, normalised of 96%.

With `O=C(CCNC(=O)c1ccc(Cl)cc1)N[C@H]1CCCc2ccccc21`, the compound was called inactive.

The compound `O=C(CCNC(=O)c1ccc(Cl)cc1)N[C@@H]1CCCc2ccccc21` registered an MAC1+ differentiation, normalised of 95.7%.

In turn, `O=C(CCNC(=O)c1ccc(OC(F)(F)F)cc1)N[C@@H]1CCCc2ccccc21` came in with an MAC1+ differentiation, normalised of 96.3%.

In the case of `O=C(CCCNC(=O)c1ccc(OC(F)(F)F)cc1)N[C@@H]1CCCc2ccccc21`, the result was inactive.

The values are drawn from PubChem BioAssay AID743198 (NMMLSC, 2013).
